High-throughput results: PubChem BioAssay, National Center for Advancing Translational Sciences (NCATS)
Pin1 inhibitor: blocks the human prolyl isomerase Pin1; Q13526; Pin1 FP peptide displacement, HiFluor488, 10 min; 390,000 compounds, 0.009% hits; AID 504891; Potency, µM (highest dose often 115 µM), inactives show at the top dose activity, negative = inhibition, hits mostly inhibitors; active = well fitted inhibition curve with a large enough effect in the polarisation, with a control signal flat, not every such curve was filed as active; inconclusive = small, poorly fitted or top-dose-only effect, or effect the other way, or a change in a side signal; inactive = no such curve, though single readings can be large or run the other way; the % refers to the polarisation; also: potency is read from the fitted curve at half-maximal effect; % is scaled to controls: 0 for no effect and ±100 for the full control effect
PGK inhibitor: blocks T. brucei phosphoglycerate kinase; PGK/GAPDH coupled, Kinase-Glo luminescence, 60 min; 380,000 compounds, 0.043% hits; Potency, µM (titrated, usually from 57.5 µM), without a hit: at the top dose activity change, negative = inhibition, usual class: inhibitors; AID 602233; also: potency is read from the fitted curve at half-maximal effect; % is scaled to controls: 0 for no effect and ±100 for the full control effect; nearly all actives have a fitted effect of over 60% in size
Target sequence (P07378 whole entry, looked up): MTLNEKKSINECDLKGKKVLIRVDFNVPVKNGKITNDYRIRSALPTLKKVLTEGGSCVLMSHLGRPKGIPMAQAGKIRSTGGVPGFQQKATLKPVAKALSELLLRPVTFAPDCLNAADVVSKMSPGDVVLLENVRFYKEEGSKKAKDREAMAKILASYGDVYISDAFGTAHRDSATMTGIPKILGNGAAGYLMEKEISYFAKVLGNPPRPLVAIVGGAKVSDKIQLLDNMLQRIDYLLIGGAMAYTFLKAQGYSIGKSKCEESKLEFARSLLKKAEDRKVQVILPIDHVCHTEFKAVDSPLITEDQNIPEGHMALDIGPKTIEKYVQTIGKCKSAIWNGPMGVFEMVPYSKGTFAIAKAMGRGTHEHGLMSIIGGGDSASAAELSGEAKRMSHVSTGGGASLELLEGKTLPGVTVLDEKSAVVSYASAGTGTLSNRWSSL
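Recombinant glycosomal PGK reaction used 1,3-bisphosphoglycerate generated in-well by GAPDH (100nM final) in 100mM TEA pH 7.6, 5mM MgCl2, 0.01% Tween-20. After 60 minutes at room temperature, ATP was read by Kinase-Glo Plus luminescence end-point.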
PI5P4K alpha inh: PI5P4K alpha (human) kinase inhibition. max response, %. P48426. PI5P4Kalpha enzyme, ADP-Glo luminescence, 60 min; hits give low values. 330,000 compounds, 1.2% hits; active = max response of -50% or lower; inconclusive = between -30% and -50%; inactive = -30% or higher; also: value at the top dose of about 77 µM; % is scaled to controls: 0 for no effect and ±100 for the full control effect
Target sequence (P48426 whole entry, looked up): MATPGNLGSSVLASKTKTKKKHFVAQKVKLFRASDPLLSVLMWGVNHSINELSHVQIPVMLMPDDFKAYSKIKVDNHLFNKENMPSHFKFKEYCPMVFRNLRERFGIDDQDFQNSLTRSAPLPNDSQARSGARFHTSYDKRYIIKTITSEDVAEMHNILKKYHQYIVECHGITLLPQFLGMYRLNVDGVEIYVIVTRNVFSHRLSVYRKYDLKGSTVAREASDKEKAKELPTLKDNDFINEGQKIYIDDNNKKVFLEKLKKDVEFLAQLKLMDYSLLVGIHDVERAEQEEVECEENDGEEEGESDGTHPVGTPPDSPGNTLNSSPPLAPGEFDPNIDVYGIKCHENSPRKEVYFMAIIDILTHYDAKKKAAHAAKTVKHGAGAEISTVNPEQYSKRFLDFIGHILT
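Quantitative HTS of the MLSMR library against PI5P4Kalpha with substrate. ATP added last at 5 microM final; room temperature, 60 minutes. Remaining ATP depleted, ADP converted and read as luminescence.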
PI4K2A inh: PI4K2A (human) kinase inhibition | 420,000 compounds, 0.13% hits | purified PI4K2A, ADP-Glo luminescence, 1 h; hits give low values | AID 1346378 | Q9BTU6 | activity change, negative = inhibition, % at 76.9 µM; in the data active = activity change below about -50%; inconclusive = mostly about -30% to -49%;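 also: -100% = wells without enzyme as full effect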
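ADP-Glo luminescence measured ADP generated by PI4K2A enzyme (4 ug/mL before mixing) with 1.2 mM PI substrate (pre-mix) and 300 microM ATP (pre-mix). Tris pH7.5 buffer with MgCl2, Triton X-100; 1 h reaction at ambient temperature.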
Tb PFK inh-1: T. brucei PFK enzyme inhibition | Potency, µM (top dose mostly 57.5 µM), without a hit: at the highest dose activity, negative = inhibition, hits mostly inhibitors | T. brucei PFK, ADP-Glo luminescence | 330,000 compounds, 0.17% hits | O15648;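 also: potency is read from the fitted curve at half-maximal effect; 0% = uninhibited 1x PFK enzyme wells and -100% = no-enzyme wells; nearly all actives have a fitted effect of over 60% in size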
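Luminescent ADP detection (ADP-Glo, two-step: ATP depletion then ADP-to-ATP conversion for luciferase) reported PFK activity after 45 min room-temperature reaction of 1.25 nM enzyme with 0.5 mM F6P and 0.1 mM ATP at pH 8.0.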
TbPFK ATP: orthogonal confirmation of T. brucei phosphofructokinase inhibitors | Tb PFK enzyme, ATP depletion, Kinase-Glo Plus luminescence | shares compounds with Tb PFK inh-1 | 1,100 compounds, 47% hits | Potency, µM (titrated, usually from 57.5 µM), for inactives: top-dose inhibition | AID 504636; calls by dose curve; also: potency is read from the fitted curve at half-maximal effect; nearly all actives have a fitted effect of over 60% in size
Tb PFK inh-2: T. brucei PFK enzyme inhibition, hit validation; shares compounds with Tb PFK inh-1; purified T. brucei PFK, ADP-Glo luminescence, 45 min; Potency, µM (highest dose often 57.5 µM), for the others: at the highest dose activity change, negative = inhibition, hits mostly inhibitors; 1,100 compounds, 41% hits;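 also: potency is read from the fitted curve at half-maximal effect; plate controls were full PFK enzyme control for no effect and no enzyme control for full effect; nearly all actives have a fitted effect of over 60% in size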
* = called active by the depositor; i = inactive; ? = inconclusive; / = no result shown. Many of the other results were omitted from the sample, so hits are more common in it than they were. Unless noted, calls follow the shape of the dose curve; as a rule, active = well fitted curve in the direction sought with a large enough effect; inconclusive = small, poorly fitted or top-dose-only effect, or another doubt; inactive = no such curve, though single readings can be large; an effect the other way counts as inactive or inconclusive.

SMILES | Pin1 inhibitor | PGK inhibitor | PI5P4K alpha inh | PI4K2A inh | Tb PFK inh-1 | TbPFK ATP | Tb PFK inh-2
CN(C)c1ccc(CN2CCc3nc(N4CCN(c5ccccn5)CC4)ncc3C2)cc1 | ? | i | / | -8.7 | / | / | /
N#Cc1ccc(OCC(=O)Nc2ccc(S(=O)(=O)N3CCOCC3)cc2)cc1 | 3.8% | -0.6% | 0.9 | 1.5 | 12µM* | 12µM* | 30.1µM*
COc1cc(C)c(NC(=O)C(=S)NCCc2ccccc2)cc1C | -5.0% | -8.5% | -3.6 | 2.8 | ? | 23.9µM* | ?
CCC1(c2ccccc2)CCC(=O)NC1=O (stereo not drawn) | / | / | / | -4.1 | / | / | /
CCN1CCN(C(=O)COc2ccc(S(=O)(=O)Nc3ccc(Cl)cc3)cc2)CC1 | -8.8% | 10.9% | 0.7 | 0.8 | 0.3% | / | /
COCCCNC(=O)c1cc(=O)n(Cc2ccc(Cl)cc2)c2ccccc12 | -5.0% | 16.3% | -8.0 | 3.5 | 10.7µM* | 23.9µM* | ?
O=C(NCc1cccc(Cl)c1)c1ccc2c(c1)OCCO2 | -24.7% | 2.6% | 1.8 | 1.1 | 23.9µM* | 13.5µM* | 19µM*
Cc1cc(NS(=O)(=O)c2ccc(NC(=S)NCc3ccccc3)cc2)no1 | -9.4% | -3.9% | 0.4 | 2.8 | 19µM* | 23.9µM* | ?
S=C(NCc1ccccc1)N1CCN(c2cccc(Cl)c2)CC1 | 0.2% | 3.1% | -3.5 | 1.6 | 26.9µM* | 23.9µM* | 26.9µM*
Cc1cccc(CN2C(=O)CN=C(c3ccccc3Cl)c3cc(Cl)ccc32)c1 | 2.8% | -0.9% | / | 1.3 | / | / | /
O=C(Nc1ccc2oc(-c3cccnc3)nc2c1)c1ccc(-c2cccc(Cl)c2)o1 | 55.7% | -24.0% | / | -1.1 | / | / | /
O=C(c1ccc(Cl)cc1)C1CCCN(Cc2ccc3c(c2)OCCO3)C1 (stereo not drawn) | -8.9% | -3.3% | ? | 0.8 | 5.7% | / | /
CCc1nnc(NS(=O)(=O)c2ccc(NC(=O)COc3ccc(Cl)c(C)c3)cc2)s1 | ? | 6.7% | 2.5 | -0.5 | 5.36µM* | 2.39µM* | 7.57µM*
O=C(Cc1ccccc1)N1CCN(Cc2cccc(Cl)c2)CC1 | 1.8% | -2.4% | 4.7 | -3.4 | -3.3% | / | /
COc1ccc(CNC(=O)C(NC(C)=O)C(C)C)cc1OC (stereo not drawn) | -1.0% | 4.4% | 0.6 | 1.4 | 1.1% | / | /
O=C(COc1ccc(S(=O)(=O)N2CCOCC2)cc1)N1CCN(Cc2ccc3c(c2)OCO3)CC1 | -1.6% | -3.9% | / | 4.2 | -0.1% | / | /
O=C(NCc1ccc(Cl)c(Cl)c1)c1ccc2c(c1)OCO2 | 14.6% | i | -0.2 | -0.2 | 23.9µM* | 7.57µM* | 8.49µM*
O=C(O)c1cc(O)c2c(c1)[C@H]([C@H]1c3cc(C(=O)O)cc(O)c3C(=O)c3c(O[C@@H]4O[C@H](CO)[C@@H](O)[C@H](O)[C@H]4O)cccc31)c1cccc(OC3O[C@H](CO)[C@@H](O)[C@H](O)[C@H]3O)c1C2=O (stereo partly drawn) | 0.708µM* | ? | -78.6* | -64.2* | ? | ? | 4.78µM*
Cc1cc(NS(=O)(=O)c2ccc(NC(=O)Cc3ccc([N+](=O)[O-])cc3)cc2)no1 | 10.2% | 4.3% | 4.7 | -2.7 | 2.39µM* | 0.849µM* | 1.51µM*
Ic1ccccc1CNC1C2CCN(CC2)C1C(c1ccccc1)c1ccccc1 (stereo not drawn) | / | / | / | -5.0 | / | / | /
O=C(NCCS(=O)(=O)N1CCN(c2cccc(Cl)c2)CC1)c1ccc2c(c1)OCO2 | -1.8% | 7.6% | 2.5 | -2.8 | ? | 21.3µM* | ?
Cc1noc(NS(=O)(=O)c2ccc(NC(=O)COc3ccc(C#N)cc3)cc2)c1C | -0.9% | 10.8% | -8.5 | 0.6 | 13.5µM* | 6.75µM* | 21.3µM*
COC(=O)[C@@H](N)CCCN/C(N)=N/[N+](=O)[O-] | / | / | / | -2.9 | / | / | /
C=CCCC(NC(=O)OCc1ccccc1)P(=O)(Oc1ccccc1)Oc1ccccc1 (stereo not drawn) | / | / | / | 5.8 | / | / | /
COc1ccc(-n2c(-c3ccco3)nc3c(cnn3-c3ccc(Cl)cc3)c2=O)cc1 | 48.0% | 3.4% | / | 0.2 | / | / | /
SMILES | Pin1 inhibitor | PGK inhibitor | PI5P4K alpha inh | PI4K2A inh | Tb PFK inh-1 | TbPFK ATP | Tb PFK inh-2
CN1CCN(C(=O)COc2ccc(S(=O)(=O)Nc3ccc(Cl)cc3)cc2)CC1 | / | -5.3% | -16.6 | 2.1 | / | / | /
O=S1(=O)CCOC(CO)CN1Cc1ccc(Cl)c(Cl)c1 (stereo not drawn) | -0.4% | -6.8% | -5.2 | 1.2 | ? | ? | ?
COc1cccc(-n2c(/C=C/c3cccc(C)c3)nc3ccccc3c2=O)c1 | 3.3% | 14.0% | / | 0.1 | / | / | /
COC(=O)NCc1ccc(Cl)c(Cl)c1 | -3.1% | -7.5% | -2.5 | 1.8 | 21.3µM* | 10.7µM* | 30.1µM*
CCN(CC)C(=O)c1ccc(NC(=S)NC(=O)CCc2ccccc2)cc1 | 0.4% | -8.7% | -2.7 | 6.6 | -4.6% | / | /
Cc1ccccc1-n1c(/C=C/c2ccc(O)cc2)nc2ccccc2c1=O | 32.5% | -7.0% | / | -0.4 | / | / | /
COc1ccc(C(=O)c2c(C)n(CCN3CCOCC3)c3ccccc23)cc1 | / | / | / | -4.1 | / | / | /
O=C(NCc1ccc2c(c1)OCO2)c1cc(-n2cnnc2)ccc1Cl | ? | i | -0.9 | -2.1 | -0.8% | / | /
O=C(Cc1ccc(Cl)c(Cl)c1)NNC(=S)NCC1CCCO1 (stereo not drawn) | -12.0% | -8.4% | -0.7 | 1.3 | ? | 21.3µM* | ?
O=c1ccc2cc(O[C@@H]3O[C@@H](CO)[C@H](O)[C@@H](O)[C@@H]3O)c(O)cc2o1 | -0.3% | -1.0% | -0.4 | 5.4 | 0.0% | / | /
O=C(NC1CN2CCC1CC2)c1cc(-c2ccc(Cl)cc2)nc2ccccc12 (stereo not drawn) | / | / | / | -2.4 | / | / | /
Cc1cc(NS(=O)(=O)c2ccc(NC(=O)COc3ccc(Cl)cc3)cc2)no1 | -3.9% | 6.6% | -10.2 | 1.1 | 5.36µM* | 1.69µM* | 3.79µM*
Cc1nnc(NC(=O)c2cccn(Cc3cccc([N+](=O)[O-])c3)c2=O)s1 | 7.2% | 1.6% | / | -1.8 | / | / | /
O=C(CN1CCCCC1)c1ccc2c(c1)OCO2 | 1.1% | 3.2% | -4.6 | 5.4 | 1.3% | / | /
O=C1CC(c2ccc(C(F)(F)F)cc2)c2c(c3ccccc3oc2=O)O1 (stereo not drawn) | -10.4% | 0.3% | / | -4.9 | / | / | /
S=C(NCCCN1CCOCC1)N1CCN(c2cccc(Cl)c2)CC1 | -4.9% | 6.6% | -2.2 | ? | ? | 21.3µM* | 26.9µM*
Cc1cccc(Cn2c(=O)n(Cc3ccc(C(=O)NC4CCN(Cc5ccccc5)CC4)cc3)c(=O)c3ccccc32)c1 | 55.8% | -0.3% | / | -7.9 | / | / | /
